Shown are actives, neighbours in structure and some others; about 14% of the full set was active somewhere.
LASV entry inh – inhibitors of Lassa virus binding or cell entry; Potency, µM (series often up to 37.9 µM), actives largely listed as inhibitors; AID 540256; Lassa virus pseudotype entry inhibition, cell reporter; 300,000 tested, 1.2% active; calls by dose curve; tested in HEK293 cells; also: nearly all actives have a fitted effect of over 50% in size
HCMV antiviral – blocks human cytomegalovirus replication. HFF cells, HCMV-luciferase reporter, 72 h; active compounds read low. activity change, negative = inhibition, % at 57.5 µM. 410,000 tested, 4.5% active. AID 1259415; in the data active = activity change below about -60%; inconclusive = no clear call, values can overlap the other calls; inactive = above about -39%
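After 16 h attachment at 37C, HFF cells received test compound and HCMV-luciferase (1 PFU/cell); reporter luminescence read 72 h later, data normalized against buffer-only and known inhibitor Salinomycin.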
HCV inhibitor – inhibitors of hepatitis C virus infection | Huh7.5.1 HCVcc-Cre infection, luciferase reporter, 44 h | Potency, µM (doses to about 41.8 µM), actives largely listed as inhibitors | 340,000 tested, 3.4% active
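Reporter virus HCVcc-Cre (~0.5 moi) infects cells exposed to compound; seeding density 1,000 cells/well with 4 h settling beforehand. Luminescence, 15 sec read, taken 44 h post-infection following a 15 min RT substrate incubation.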
Marburg entry inh – Marburg virus entry inhibition | Marburg virus pseudotyped entry inhibition, cell reporter | Potency, µM (titrated, usually from 37.8 µM), most hits filed as inhibitors | 300,000 tested, 1.8% active; calls by dose curve; tested in HEK293 cells
Pf growth 48h – P. falciparum growth inhibition at 48 hours (one generation); P. falciparum luciferase growth in erythrocytes, 48 h; Potency, µM (titrated, usually from 28.7 µM), actives largely listed as inhibitors; 310,000 tested, 5.9% active; AID 504832
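Read-out is firefly luciferase luminescence from an integrated reporter in P. falciparum, so falling signal marks reduced parasite growth. Infected erythrocytes were at 2% hematocrit and 0.1% parasitemia (final) in Albumax-supplemented RPMI 1640.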
Pf growth 96h – inhibits malaria parasite growth, 96 h; P. falciparum luciferase reporter growth, 96 h; Potency, µM (doses to about 28.7 µM), most hits filed as inhibitors; 320,000 tested, 6.9% active; AID 504834
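Erythrocytes infected with luciferase-expressing P. falciparum were dispensed at 2% hematocrit and 0.05% parasitemia (final), then incubated with compounds 96 hours at 37 C in 5% CO2. Luminescence after detection reagent addition reported growth.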
Numbers stand for hits; 0 = inactive; ? = inconclusive; - = not tested or not shown; [ ] = remark or other dose. Unless noted, calls follow the shape of the dose curve; as a rule, active = well fitted inhibition curve with a large enough effect; inconclusive = small, poorly fitted or top-dose-only effect, or another doubt; inactive = no such curve, though single readings can be large or run the other way.

SMILES | LASV entry inh | HCMV antiviral | HCV inhibitor | Marburg entry inh | Pf growth 48h | Pf growth 96h
Cc1cc(C)n(-c2nnc(Nc3ccc(C)c(Cl)c3)c3ccccc23)n1 | 0 | -98 | - | 0 | - | -
O=C(NCC1CCCCC1)c1cccc([N+](=O)[O-])c1 | 0 | 0 | 0 | 0 | 5.2µM | ?
COCCN(Cc1ccccc1)C(=O)C1CCN(S(=O)(=O)c2ccc(OC)c(OC)c2)CC1 | 0 | 0 | 0 | 0 | ? | ?
CCn1c(=O)cc(OCC(=O)Nc2cc(OC)c(OC)c(OC)c2)c2ccccc21 | 0 | 0 | - | ? | - | -
CCOc1cc(CNC(=O)c2cc(-c3ccc(Cl)s3)nc3ccccc23)ccc1OC | 0 | 0 | - | 0 | - | -
CCN(CC)C(=O)CSc1nc2sc3c(c2c(=O)n1CCOC)CCC3 | 0 | ? | 0 | 0 | ? | ?
CC(Nc1nc(-c2ccc(F)cc2)cs1)c1nc2cc(Cl)c(Cl)cc2n1CCOCCO (stereo not drawn) | - | 0 | 0 | - | - | -
CC(C)OC(=O)c1ccc(N2CCN(c3ccccc3F)CC2)nc1 | - | 0 | 11µM | - | 0 | ?
Cc1ccc(NC(=O)CCC(=O)c2cccs2)cc1F | 0 | -64 | 0 | 0 | 0 | 0
COc1ccc2cc(C(=O)NCc3ccc4c(c3)CCN4C(=O)c3ccc(C)cc3)[nH]c2c1 | 0 | 0 | - | - | - | -
Cc1cccc2c(C(=O)N3CCN(c4ccccc4)CC3)cc(-c3ccncc3)nc12 | ? | ? | 0 | ? | 8.3µM | ?
CCCC[n+]1ccn(C2=C([O-])c3ccccc3C(=O)/C2=N\S(=O)(=O)c2ccc(Br)cc2)c1 | ? | 0 | 10µM | ? | 3.3µM | ?
O=C(Cc1cccs1)Nc1cccc(-c2nc3cc4ccccc4cc3[nH]2)c1 | ? | -88 | 11µM | ? | 0 | 0
CCCn1c(N)c(C(=O)CSc2nc(N)cc(=O)[nH]2)c(=O)n(C)c1=O | - | 0 | 0 | - | ? | 4.65µM
COc1ccc2ccccc2c1C1NC(=O)NC(C)=C1[N+](=O)[O-] (stereo not drawn) | - | 0 | 0 | - | - | ?
COc1cc(C2C(C(=O)Nc3ccccc3)=C(C)Nc3nnnn32)cc(OC)c1OC (stereo not drawn) | 0 | -105.9 | - | 0 | - | -
COc1ccc(C(=O)N(C)CCOc2ccc(Cl)cc2)cc1S(=O)(=O)N1CCCC1 | - | 0 | - | - | - | -
N#C/C(=C\c1ccccn1)c1ccccn1 | ? | -73.6 | ? | ? | ? | 8.28µM
CC(=O)c1sc(NC(=O)CSCc2c(C)noc2C)nc1-c1ccccc1 | 0 | 0 | 0 | 0 | 10µM | ?
COc1ccc(-c2nc(CSCC(=O)NC3CCCc4ccccc43)c(C)o2)cc1OC (stereo not drawn) | 0 | 0 | ? | ? | - | 8.28µM
Cc1ccc(C)c(NC(=O)c2nc(S(=O)(=O)Cc3ccc(F)cc3)ncc2Cl)c1 | ? | -100 | - | 0 | - | -
C[C@H](NC(=O)C[C@@H]1CC[C@H]2[C@@H](COC[C@H](O)CN2Cc2ccc(C(F)(F)F)cc2)O1)c1ccccc1 | - | 0 | - | - | - | -
CCN1CCN(Cc2ccc(NC(=O)c3ccc(C)c(NC(=O)c4c[nH]c5cc(C(F)(F)F)ccc5c4=O)c3)cc2C(F)(F)F)CC1 | - | -98.4 | ? | - | 0.586µM | 0.522µM
CCCSc1nc2c(cnn2-c2ccccc2)c(=O)n1N | 8.9µM | 0 | 0 | ? | 0 | 0
Cc1c(Cl)cccc1NC(=O)CCn1cnnn1 | 0 | 0 | - | 0 | - | -
SMILES | LASV entry inh | HCMV antiviral | HCV inhibitor | Marburg entry inh | Pf growth 48h | Pf growth 96h
COc1cccc(-n2cc(CNCc3c(C(=O)N(C)C)nc4ccc(Cl)cn34)cn2)c1 | - | 0 | ? | - | 8.28µM | ?
COc1ccc(NC(=O)C(C2CC2)n2c(=O)c(-c3cc4ccccc4[nH]3)nc3ccccc32)cc1 (stereo not drawn) | - | -96.7 | - | - | - | -
COc1ccc(CNC(=O)Cn2nc(C(F)(F)F)cc2C)cc1 | - | 0 | 0 | - | 0 | 13µM
Cc1ccc(C(=O)OCN2C(=O)c3ccccc3C2=O)cc1S(=O)(=O)N1CCOCC1 | 0 | 0 | ? | ? | 0 | 0
COC(=O)/C=C/c1sc2nc(C)cc(C)c2c1N=CN(C)C | 0 | -68 | 0 | ? | 0 | 0
Cc1ccc(NCC(=O)Nc2cccc(F)c2)cc1S(=O)(=O)N1CCCCCC1 | ? | -98 | ? | ? | 0.26µM | 0.21µM
CCN1CCN(CCCNC(=O)c2ccc(CS(=O)c3ccc(Br)cc3)o2)CC1 (stereo not drawn) | - | 0 | 0 | - | 0 | 0
COc1ccc(Cl)cc1Nc1nc(-c2sc(NC(=O)c3ccco3)nc2C)cs1 | - | 0 | 2.5µM | - | 15µM | 5.9µM
C=C(C)C(=O)C=CC=Cc1ccccc1 | ? | - | - | 0 | - | -
Cc1ccc(CNC(=O)c2cccc(NC(=O)N3CCSc4ncccc43)c2)cc1 | 0 | 0 | - | - | - | -
c1ccc2c(N3CCOCC3)nc(N3CCOCC3)nc2c1 | 0 | 0 | 0 | 0 | ? | 4.15µM
COc1cccc(CN2CCNC(=O)C2CC(=O)NCCc2ccccn2)c1 (stereo not drawn) | 0 | 0 | 0 | 0 | 0 | ?
Cc1cc(Cl)ccc1OCC(=O)Nc1ccncc1 | - | -60 | 13µM | - | 0 | ?
Cc1ccc(C(=O)c2cn(Cc3cccc(F)c3)c3nc(C)ccc3c2=O)cc1 | 0 | ? | - | ? | - | -
CCOc1ccccc1C(=O)N1CCc2cc(OC)c(OC)cc2C1COc1ccc2c(C)cc(=O)oc2c1 (stereo not drawn) | 0 | 0 | - | ? | - | -
Fc1ccc(CN2CC[C@H]3C=CCc4cccc(c43)C2)cc1 | - | 0 | 0 | - | 10µM | ?
CC(=O)Nc1ccc(CNc2ncnc3ccc(-c4c(C)noc4C)cc23)cc1 | - | 0 | - | - | ? | ?
O=C(O)CC1NC(=O)N(C2CCCCC2)C1=O (stereo not drawn) | 0 | 0 | 0 | 0 | 0 | 12µM
Cc1oc(-c2ccc(Cl)cc2)nc1CN1CCCC(C(=O)NCc2ccccc2)C1 (stereo not drawn) | 0 | 0 | - | 0 | - | -
CC1(C)S[C@@H]2[C@H](NC(=O)COc3ccccc3)C(=O)N2C1C(=O)OCC1CCCCC1 (stereo partly drawn) | - | 0 | 0 | - | - | -
O=C(NC1CCCCCC1)C1CCN(S(=O)(=O)c2ccccc2)CC1 | 0 | 0 | 0 | 0 | 0 | 2.94µM
COc1cc(NC(=O)CSc2nc3nc(C)c(Cc4ccccc4Cl)c(C)n3n2)cc(OC)c1 | ? | 0 | - | - | - | -

Compound activity as filed in PubChem.
